Measurements: PubChem BioAssay (NCI)
About 83,000 compounds went through this panel and 20% of them were active in at least one assay; those are over-represented in the sample as a whole.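 Activity criterion: percent growth below 10, measured after cells in 96-well plates were exposed to a single compound concentration for 48 hours.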 Active and inactive are the calls of the source.

Key:
Experiment in all cases: NCI-60 one-dose screen, 48 h (100 = growth as untreated, 0 = no growth, -100 = all killed)
SK-MEL-2 melanoma = conditions: 10 µM unless noted
EKVX NSCLC = conditions: 10 µM unless noted
SN12C renal = conditions: 10 µM unless noted
UO-31 renal = conditions: 10 µM unless noted
TK-10 renal = conditions: 10 µM unless noted
ACHN renal = conditions: 10 µM unless noted
CAKI-1 renal = conditions: 10 µM unless noted
A498 renal = conditions: 10 µM unless noted
CCRF-CEM leukemia = conditions: 10 µM unless noted
MOLT-4 leukemia = conditions: 10 µM unless noted
SR leukemia = conditions: 10 µM unless noted
RPMI-8226 leukemia = conditions: 10 µM unless noted
OVCAR-8 ovarian = conditions: 10 µM unless noted
OVCAR-5 ovarian = conditions: 10 µM unless noted
SK-OV-3 ovarian = conditions: 10 µM unless noted
IGROV1 ovarian = conditions: 10 µM unless noted
OVCAR-3 ovarian = conditions: 10 µM unless noted
NCI/ADR-RES ovarian = conditions: 10 µM unless noted
HS 578T breast = conditions: 10 µM unless noted
OVCAR-4 ovarian = conditions: 10 µM

Measured: growth

O=C1CC(c2ccccc2)Cc2nc3ccc(Br)cc3cc21 (centres undefined)
inactive: SK-MEL-2 melanoma 45.2% | EKVX NSCLC 36.3% | SN12C renal 32.2% | UO-31 renal 41.4% | TK-10 renal 73.4% | ACHN renal 34.3% | CAKI-1 renal 30.7% | MOLT-4 leukemia 10.5% | SR leukemia 13.1% | RPMI-8226 leukemia 50% | OVCAR-8 ovarian 24.1% | OVCAR-5 ovarian 27.2% | SK-OV-3 ovarian 47.6% | IGROV1 ovarian 22% | NCI/ADR-RES ovarian 17.1%
active: A498 renal -12.4% | CCRF-CEM leukemia 8.51% | OVCAR-3 ovarian -28.4%

CC(C)[C@H]1CCC2=C3CC[C@]45OC(=O)[C@@]6(CCC(C)(C)C[C@H]64)CC[C@@]5(C)[C@]3(C)CC[C@@]21C
inactive: SK-MEL-2 melanoma 74.9% [100 µM] | EKVX NSCLC 88.3% [100 µM] | SN12C renal 70.6% [100 µM] | UO-31 renal 67.9% [100 µM] | TK-10 renal 101% [100 µM] | ACHN renal 72.4% [100 µM] | CAKI-1 renal 53.7% [100 µM] | A498 renal 103% [100 µM] | CCRF-CEM leukemia 49.7% [100 µM] | MOLT-4 leukemia 26.5% [100 µM] | SR leukemia 60.3% [100 µM] | RPMI-8226 leukemia 58.2% [100 µM] | OVCAR-8 ovarian 70.3% [100 µM] | OVCAR-5 ovarian 107% [100 µM] | SK-OV-3 ovarian 75.3% [100 µM] | IGROV1 ovarian 61% [100 µM] | OVCAR-3 ovarian 80.2% [100 µM] | HS 578T breast 61.6% [100 µM] | NCI/ADR-RES ovarian 81.9% [100 µM]

COc1cc(C)cc2oc3oc(=N)c(C(=O)c4ccccc4)cc3c(=O)c12
inactive: SK-MEL-2 melanoma 114% | EKVX NSCLC 106% | SN12C renal 101% | UO-31 renal 79.3% | TK-10 renal 105% | ACHN renal 95.5% | CAKI-1 renal 91.6% | A498 renal 90.3% | CCRF-CEM leukemia 118% | MOLT-4 leukemia 98.1% | SR leukemia 94.5% | RPMI-8226 leukemia 116% | OVCAR-8 ovarian 105% | OVCAR-5 ovarian 95.2% | SK-OV-3 ovarian 120% | IGROV1 ovarian 93.9% | OVCAR-3 ovarian 101% | NCI/ADR-RES ovarian 106%

Cc1cnc(N)nc1OCC(C)(C)CNC(=O)c1cccc(-c2ccc(S(=O)(=O)Nc3ccc4c(c3)N(C(=O)C3CC3)CCC4)cc2)c1
inactive: SK-MEL-2 melanoma 67.7% | EKVX NSCLC 62.9% | SN12C renal 68.5% | UO-31 renal 62% | TK-10 renal 76.6% | ACHN renal 70.2% | CAKI-1 renal 52.1% | A498 renal 37.3% | CCRF-CEM leukemia 61.7% | MOLT-4 leukemia 29.1% | SR leukemia 79.9% | RPMI-8226 leukemia 44.6% | OVCAR-8 ovarian 62.3% | OVCAR-5 ovarian 79.4% | SK-OV-3 ovarian 68.2% | IGROV1 ovarian 63.4% | OVCAR-3 ovarian 68.2% | NCI/ADR-RES ovarian 105%

CCOC(=O)n1cc(C2=C(c3ccc(OC)c(OC)c3)COC2=O)c2ccccc21
active: A498 renal -25.3% | OVCAR-3 ovarian -42.6% | NCI/ADR-RES ovarian 8.29%
inactive: SK-MEL-2 melanoma 62.1% | EKVX NSCLC 51.5% | SN12C renal 18.5% | UO-31 renal 26.5% | TK-10 renal 53.7% | ACHN renal 23.1% | CAKI-1 renal 23.6% | CCRF-CEM leukemia 17.6% | MOLT-4 leukemia 11.6% | RPMI-8226 leukemia 27.9% | OVCAR-8 ovarian 25.5% | OVCAR-5 ovarian 50.1% | OVCAR-4 ovarian 35.3% | IGROV1 ovarian 18.2% | HS 578T breast 36.2%

CC(=O)O.CC(=O)O.O.[Fe]
inactive: SK-MEL-2 melanoma 109% | EKVX NSCLC 147% | SN12C renal 95.2% | UO-31 renal 89% | TK-10 renal 105% | ACHN renal 107% | CAKI-1 renal 130% | A498 renal 89.8% | CCRF-CEM leukemia 131% | MOLT-4 leukemia 116% | SR leukemia 124% | RPMI-8226 leukemia 135% | OVCAR-8 ovarian 99.1% | OVCAR-5 ovarian 105% | SK-OV-3 ovarian 94.1% | OVCAR-3 ovarian 108% | HS 578T breast 93.2% | NCI/ADR-RES ovarian 102%

O=C(Nc1cccc2ccccc12)c1cc2ccccc2cc1O
active: SN12C renal 7.28% | UO-31 renal -19.2% | ACHN renal 1.41% | CAKI-1 renal -40% | A498 renal -13.8% | SK-OV-3 ovarian 0.954% | NCI/ADR-RES ovarian 4.52%
inactive: SK-MEL-2 melanoma 20.9% | EKVX NSCLC 15% | TK-10 renal 34.4% | CCRF-CEM leukemia 17.1% | MOLT-4 leukemia 21.4% | SR leukemia 16% | RPMI-8226 leukemia 15.1% | OVCAR-8 ovarian 12.2% | OVCAR-5 ovarian 105% | OVCAR-3 ovarian 19.9% | HS 578T breast 32.2%

CC1(C)S[C@@H]2[C@H](NC(=O)[C@H](C(=O)O)c3cccs3)C(=O)N2[C@H]1C(=O)O
inactive: SK-MEL-2 melanoma 98.2% | EKVX NSCLC 93.1% | SN12C renal 104% | UO-31 renal 85.6% | TK-10 renal 103% | ACHN renal 95.2% | CAKI-1 renal 93.2% | A498 renal 118% | CCRF-CEM leukemia 105% | MOLT-4 leukemia 125% | RPMI-8226 leukemia 117% | OVCAR-8 ovarian 98.7% | OVCAR-5 ovarian 100% | OVCAR-4 ovarian 112% | SK-OV-3 ovarian 105% | IGROV1 ovarian 109% | OVCAR-3 ovarian 111% | NCI/ADR-RES ovarian 102%

CSc1nc2c(c(=O)n1C)C1(C(=O)N(Cc3ccccc3)c3ccccc31)c1c(nc(SC)n(C)c1=O)N2
inactive: SK-MEL-2 melanoma 80.8% | EKVX NSCLC 100% | SN12C renal 95.1% | UO-31 renal 73.9% | TK-10 renal 113% | ACHN renal 77.5% | CAKI-1 renal 103% | A498 renal 72.6% | CCRF-CEM leukemia 98.8% | MOLT-4 leukemia 99.9% | SR leukemia 104% | RPMI-8226 leukemia 59.2% | OVCAR-8 ovarian 85.5% | OVCAR-5 ovarian 102% | OVCAR-3 ovarian 75.2% | HS 578T breast 97.9% | NCI/ADR-RES ovarian 95.2%

CC(=O)CC(=O)SC1=NCCS1
inactive: SK-MEL-2 melanoma 131% | EKVX NSCLC 111% | SN12C renal 108% | UO-31 renal 98.9% | TK-10 renal 110% | ACHN renal 108% | CAKI-1 renal 97.2% | A498 renal 121% | CCRF-CEM leukemia 87.2% | MOLT-4 leukemia 98.8% | RPMI-8226 leukemia 98.1% | OVCAR-8 ovarian 99.3% | OVCAR-5 ovarian 117% | OVCAR-4 ovarian 109% | SK-OV-3 ovarian 112% | IGROV1 ovarian 140% | OVCAR-3 ovarian 113% | NCI/ADR-RES ovarian 113%

Clc1ccc2nc(-c3ccc(-c4ccc(/C=N/NC5=NCCN5)cc4)s3)cn2c1
inactive: SK-MEL-2 melanoma 110% | EKVX NSCLC 90.8% | SN12C renal 88.6% | UO-31 renal 72.8% | TK-10 renal 123% | ACHN renal 103% | CAKI-1 renal 106% | A498 renal 76.6% | CCRF-CEM leukemia 76.3% | MOLT-4 leukemia 79.7% | RPMI-8226 leukemia 53.5% | OVCAR-8 ovarian 102% | OVCAR-5 ovarian 107% | IGROV1 ovarian 94.6% | OVCAR-3 ovarian 109% | HS 578T breast 92.6% | NCI/ADR-RES ovarian 99.3%
active: SR leukemia 8.33%

Cn1cc(-c2nnc(-c3cn(C)c4ncc(Br)cc34)s2)c2cc(Br)ccc21
inactive: SK-MEL-2 melanoma 101% | EKVX NSCLC 69.2% | SN12C renal 94.5% | UO-31 renal 79.8% | TK-10 renal 108% | ACHN renal 94.2% | CAKI-1 renal 73.9% | A498 renal 52.6% | MOLT-4 leukemia 97.3% | RPMI-8226 leukemia 87.4% | OVCAR-8 ovarian 96.1% | OVCAR-5 ovarian 88.6% | OVCAR-4 ovarian 93.8% | IGROV1 ovarian 73.9% | OVCAR-3 ovarian 100% | HS 578T breast 89.3% | NCI/ADR-RES ovarian 102%
active: CCRF-CEM leukemia -27.5%

Nc1nc(Nc2ccccc2)c2ncn(Cc3ccc4c(c3)OCO4)c2n1
active: NCI/ADR-RES ovarian 9.58%
inactive: SK-MEL-2 melanoma 12.2% | EKVX NSCLC 48.7% | SN12C renal 43% | UO-31 renal 49.3% | TK-10 renal 63.3% | ACHN renal 56.7% | CAKI-1 renal 31.5% | A498 renal 39.8% | CCRF-CEM leukemia 66.8% | MOLT-4 leukemia 13.4% | SR leukemia 13.6% | RPMI-8226 leukemia 30.6% | OVCAR-8 ovarian 55.1% | OVCAR-5 ovarian 71.5% | SK-OV-3 ovarian 51.2% | OVCAR-3 ovarian 24.1% | HS 578T breast 42.8%

NC(=O)CC1C=CCC1 (centres undefined)
inactive: SK-MEL-2 melanoma 105% | EKVX NSCLC 105% | SN12C renal 99.4% | UO-31 renal 91.5% | TK-10 renal 89.2% | ACHN renal 100% | CAKI-1 renal 99.2% | A498 renal 97.1% | CCRF-CEM leukemia 82.4% | MOLT-4 leukemia 95.6% | SR leukemia 106% | RPMI-8226 leukemia 96.5% | OVCAR-8 ovarian 84.7% | OVCAR-5 ovarian 96.7% | SK-OV-3 ovarian 105% | OVCAR-3 ovarian 111% | HS 578T breast 110% | NCI/ADR-RES ovarian 109%

Nn1c(Nc2ccc(S(=O)(=O)Nc3ncccn3)cc2)nnc(/C=C/c2c(O)ccc3ccccc23)c1=O
inactive: SK-MEL-2 melanoma 89.2% | EKVX NSCLC 90.9% | SN12C renal 96.8% | UO-31 renal 58.6% | TK-10 renal 120% | ACHN renal 91.9% | CAKI-1 renal 98.4% | A498 renal 93.2% | CCRF-CEM leukemia 79.3% | MOLT-4 leukemia 70.7% | SR leukemia 89.7% | RPMI-8226 leukemia 72.4% | OVCAR-8 ovarian 93.4% | OVCAR-4 ovarian 75.8% | SK-OV-3 ovarian 84.2% | IGROV1 ovarian 82.9% | OVCAR-3 ovarian 80.1% | HS 578T breast 94.9% | NCI/ADR-RES ovarian 94.6%

CC1(C)CC(=O)c2c(ccc(C(=O)C[C@@H](N)CO)c2N)O1
inactive: EKVX NSCLC 80.7% | SN12C renal 14.8% | UO-31 renal 25.1% | TK-10 renal 61.4% | ACHN renal 36.3% | CCRF-CEM leukemia 13% | MOLT-4 leukemia 21% | SR leukemia 14.7% | OVCAR-5 ovarian 49.8% | IGROV1 ovarian 12.9% | HS 578T breast 84.7% | NCI/ADR-RES ovarian 35%
active: SK-MEL-2 melanoma 9.07% | CAKI-1 renal 4.82% | A498 renal -70.4% | RPMI-8226 leukemia 0.0254% | OVCAR-8 ovarian 7.69% | OVCAR-3 ovarian 0.385%
